Measurements published in PubChem BioAssay AID1159580 (chemical genetic matrix, 2015).
“And” between values parts separate entries of the source, which are not always exact repeats. Equal values may be shown once. Among all 5,500 compounds or so, about 2,000 (36%) were called active. Roughly 18% stayed inconclusive and do not appear here. Cut-off read from the data, not from the text of the source: active = normalized growth mostly below about 0.91 (no sharp cut-off); inconclusive = no clear call, values can overlap the other calls; inactive = mostly above about 0.92. This is one part of the list.

Assay: chemical genetic growth profiling, strain panel (AID 1159580);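 note: tested at 20 µM; growth read once vehicle control cultures reached saturation at 30 °C; 1 = growth at the plate median or of vehicle wells; lower values mean less growth of the strain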
Settings: S. cerevisiae deletion strains, growth OD

Measured: normalized growth

NC(=O)CN1CCCC1=O
inactive: locus YAL013W, strain DEP1, stronger effect = lower value 1.01 and 1 | locus YAL021C, strain ccr4, stronger effect = lower value 0.982 | locus YAL026C, strain drs2, stronger effect = lower value 0.988 | locus YAL030W, strain snc1, stronger effect = lower value 0.992 | locus YAL040C, strain CLN3, stronger effect = lower value 0.986 | locus YBL061C, strain skt5, stronger effect = lower value 0.985 | locus YBR009C, strain hhf1, stronger effect = lower value 1 | locus YBR021W, strain FUR4, stronger effect = lower value 1.02 | locus YBR023C, strain chs3, stronger effect = lower value 0.991 | locus YBR171W, strain sec66, stronger effect = lower value 0.982 | locus YBR229C, strain ROT2, stronger effect = lower value 1.01 | locus YBR231C, strain swc5, stronger effect = lower value 1 | locus YBR279W, strain paf1, stronger effect = lower value 0.99 | locus YCL011C, strain gbp2, stronger effect = lower value 0.999 | locus YCL016C, strain dcc1, stronger effect = lower value 0.986 | locus YCL029C, strain bik1, stronger effect = lower value 1.02 | locus YCL061C, strain MRC1 (second series), stronger effect = lower value 1 | locus YCL061C, strain MRC1, stronger effect = lower value 0.981 | locus YCL069W, strain vba3, stronger effect = lower value 0.996 | locus YCR088W, strain abp1, stronger effect = lower value 0.978 | locus YDL005C, strain med2, stronger effect = lower value 0.996 | locus YDL035C, strain GPR1, stronger effect = lower value 1.02 | locus YDL040C, strain nat1, stronger effect = lower value 0.993 | locus YDL074C, strain BRE1, stronger effect = lower value 0.985 | locus YDL101C, strain DUN1, stronger effect = lower value 0.999 | locus YDL134C, strain PPH21, stronger effect = lower value 1.02 | locus YDL185W, strain tfp1, stronger effect = lower value 1.01 | locus YDL192W, strain arf1, stronger effect = lower value 1.01 | locus YDR001C, strain nth1, stronger effect = lower value 0.993 | locus YDR069C, strain doa4, stronger effect = lower value 1 | locus YDR101C, strain arx1, stronger effect = lower value 0.991 | locus YDR137W, strain rgp1, stronger effect = lower value 0.98 | locus YDR159W, strain sac3, stronger effect = lower value 1.01 | locus YDR162C, strain NBP2, stronger effect = lower value 1.01 | locus YDR195W, strain ref2 0.976 | locus YDR297W, strain sur2, stronger effect = lower value 0.989 | locus YDR318W, strain mcm21, stronger effect = lower value 1.01 | locus YDR334W, strain swr1, stronger effect = lower value 0.979 | locus YDR335W, strain msn5, stronger effect = lower value 0.989 | locus YDR363W, strain ESC2, stronger effect = lower value 0.983 | locus YDR388W, stronger effect = lower value 1.01 | locus YDR392W, strain spt3, stronger effect = lower value 0.916 | locus YDR502C, strain sam2, stronger effect = lower value 1.01 | locus YEL003W, strain gim4, stronger effect = lower value 0.999 | locus YEL037C, strain rad23, stronger effect = lower value 0.986 | locus YEL061C, strain CIN8 (second series), stronger effect = lower value 0.984 | locus YEL061C, strain CIN8, stronger effect = lower value 1.01 | locus YER002W, strain NOP16, stronger effect = lower value 1 | locus YER015W, strain faa2, stronger effect = lower value 1.01 | locus YER016W, strain bim1, stronger effect = lower value 0.996 | locus YER110C, stronger effect = lower value 1.02 | locus YER111C, strain swi4, stronger effect = lower value 0.988 | locus YER155C, strain BEM2 (second series), stronger effect = lower value 0.975 | locus YER155C, strain BEM2, stronger effect = lower value 1.01 | locus YER167W, strain BCK2, stronger effect = lower value 1.01 | locus YFR010W, strain ubp6, stronger effect = lower value 0.972 | locus YGL078C, strain dbp3, stronger effect = lower value 1.02 | locus YGL086W, strain mad1, stronger effect = lower value 1 | locus YGL167C, strain pmr1, stronger effect = lower value 0.986 | locus YGL173C, strain kem1, stronger effect = lower value 0.998 | locus YGL227W, strain vid30, stronger effect = lower value 0.998 | locus YGL240W, strain doc1, stronger effect = lower value 0.993 | locus YGL248W, strain PDE1, stronger effect = lower value 0.994 | locus YGL253W, strain hxk2, stronger effect = lower value 1 | locus YGR078C, strain PAC10, stronger effect = lower value 0.991 | locus YGR135W, strain pre9, stronger effect = lower value 1.02 | locus YGR252W, strain gcn5, stronger effect = lower value 0.997 | locus YHR013C, strain ard1, stronger effect = lower value 0.963 | locus YHR027C, strain rpn1, stronger effect = lower value 0.988 | locus YHR030C, strain SLT2, stronger effect = lower value 1 and 0.994 | locus YHR079C, strain IRE1 (second series), stronger effect = lower value 1.01 | locus YHR079C, strain IRE1, stronger effect = lower value 0.995 | locus YHR094C, strain hxt1, stronger effect = lower value 1.01 | locus YHR129C, strain ARP1, stronger effect = lower value 1.01 | locus YHR142W, strain chs7, stronger effect = lower value 0.971 | locus YHR200W, strain rpn10, stronger effect = lower value 1.01 | locus YIL066C, strain RNR3, stronger effect = lower value 1.01 | locus YIL073C, strain SPO22, stronger effect = lower value 1.08 | locus YIL125W, strain kgd1, stronger effect = lower value 1.01 | locus YIR030C, strain dcg1, stronger effect = lower value 1.01 | locus YJL092W, strain hpr5, stronger effect = lower value 0.989 | locus YJL095W, strain BCK1 (second series), stronger effect = lower value 0.995 | locus YJL095W, strain BCK1, stronger effect = lower value 0.992 and 0.977 | locus YJL115W, strain asf1, stronger effect = lower value 0.985 | locus YJL129C, strain trk1, stronger effect = lower value 0.998 | locus YJL134W, strain LCB3, stronger effect = lower value 0.997 | locus YJL154C, strain vps35, stronger effect = lower value 0.987 | locus YJL164C, strain tpk1, stronger effect = lower value 0.998 | locus YJL166W, strain qcr8, stronger effect = lower value 0.968 | locus YJL168C, strain set2, stronger effect = lower value 1 | locus YJL187C, strain SWE1 (second series), stronger effect = lower value 1 | locus YJL187C, strain SWE1, stronger effect = lower value 0.982 | locus YJR043C, strain POL32, stronger effect = lower value 1.01 | locus YJR066W, strain TOR1, stronger effect = lower value 0.951 | locus YJR075W, strain HOC1, stronger effect = lower value 1 and 0.993
